# Source: PubChem BioAssay
# CYP2C19 activ = increases human CYP2C19 enzyme activity. P33261. recombinant CYP2C19, luciferin-H EGE luminescence; stronger effect = higher value; 0 = fully inhibited enzyme, 1 = untreated enzyme. activation factor at 5 µM. 96,000 tested, under 10 active;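 active = activation factor of at least 2 at 5 µM in the primary screen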;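 also: 0 = wells with 2.5 mM tranylcypromine and 1 = vehicle-only wells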
# CYP2C19 inh = human CYP2C19 inhibition | P33261 | CYP2C19 Supersomes, luciferin-H EGE luminescence, 30 min | inhibition, % at 5 µM | 96,000 compounds, 21% hits | AID 778;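 active = CYP2C19 inhibition above a set limit at 5 µM in the primary screen, cut at about 50% in these data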;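 also: plate controls were negative control wells for no effect and 2.5 mM tranylcypromine positive control for full effect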
# CYP2C9 act = increases human cytochrome P450 2C9 activity; P11712; recombinant CYP2C9, luciferin-H conversion, luminescence; stronger effect = higher value; factor 1 = untreated enzyme, 0 = blocked; activation factor at 5 µM; 96,000 compounds, 1.4% hits;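 active = activation factor of 2 or more for CYP2C9 at a 5 µM dose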;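 also: 0 = sulfaphenazole-blocked wells and 1 = vehicle-only wells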
# Cav3 T inh = blocks human Cav3.2 T-type calcium channel. Cav3.2-expressing cells, Fluo-4 calcium fluorescence FDSS; stronger effect = lower value. B-score at 10 µM. 100,000 compounds, 4% hits;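 active = single-dose well whose peak fluorescence ratio is a statistical outlier from its plate by either plate-standardised score or position-corrected B-score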
# CYP2C9 inhib = inhibitors of human CYP2C9. CYP2C9 Supersomes, luciferin-H conversion, luminescence. inhibition, % at 5 µM. P11712. AID 777. 96,000 compounds, 20% hits;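 active = blocking of liver enzyme CYP2C9 beyond about 50% at 5 µM, limit read from the data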
# Starred values were filed as active, the others as inactive; · = no result shown. In the library only some 27% were active in any assay of this set; here they are far more common.
SMILES,CYP2C19 activ,CYP2C19 inh,CYP2C9 act,Cav3 T inh,CYP2C9 inhib
Cc1cc2n(n1)C(c1ccc3c(c1)OCO3)Nc1ccccc1-2 (centres undefined),0.1,88*,0.3,-1.5,70*
CCOc1ccc(Cl)cc1CNCCNCC(C)O (centres undefined),1.1,-13,1,0.48,-5
COc1ccc(S(=O)(=O)NCCSCc2cccc(C)c2)cc1Br,0.5,48,2.1*,-1.7,-108
COc1cccc(C2=CC(=O)CCC2)c1OC,·,·,·,0.29,·
FC(F)(F)c1cc(-c2ccc(Cl)cc2)nc(NCc2cccnc2)n1,0.5,49,0.5,0.71,46
O=C(c1cc(-c2cccs2)on1)N1CCN(c2ccc(F)cc2)CC1,0.9,12,0.8,0.097,22
COc1ccc(Nc2nnc(SCc3cc([N+](=O)[O-])cc4c3OCOC4)s2)cc1,0.6,37,0.1,-0.057,94*
O=C(O)c1cccc(-c2nnn(Cc3ccccc3Cl)n2)c1,·,·,·,1.2,·
CCn1c(C(c2ccccc2)c2ccccc2)n[nH]c1=S,0.6,41,0.2,-1,82*
CCC1CCCCN1C(=O)CSc1nnc(-c2ccc(OC)cc2)o1 (centres undefined),0.2,85*,0.7,0.47,34
Cc1ccc(CNC(=O)c2c(C)cc(=O)oc2C)cc1,1,5,0.5,-0.25,51*
O=S(=O)(c1cc(C(F)(F)F)ccc1Cl)N1CCCCCC1,0.8,21,1.9,-1.5,-87
COc1ccc(NC(=O)CCN2CCN(S(=O)(=O)c3cc(Cl)ccc3Cl)CC2)cc1,0.1,91*,0.8,-1.1,15
Cc1ccc(NCc2nnc3n2CCCCC3)cc1,0.2,75*,1,0.083,-1
O=C(c1ccc(Cl)cc1Cl)C1(n2cncn2)Oc2ccccc2C1O (centres undefined),0,99*,0.1,-2.7,93*
N=c1n(CCN2CCCCC2)c2ccccc2n1CC(O)c1ccc(Cl)c(Cl)c1 (centres undefined),0.5,50,0.2,-2.6,82*
CC(C)(C)c1ccc(C2CC2C(=O)N/N=C\c2cc3ccccc3nc2Cl)cc1 (centres undefined),0.8,24,0.4,-1.3,62*
OC(CN1CCN(c2ccccc2)CC1)c1ccc2c(c1)CCN2 (centres undefined),0.9,10,1.1,0.09,-15
CC1CC(C)CN(CCCNC(=O)Cc2c(C(=O)O)n(C)c3ccccc23)C1 (centres undefined),1,-1,0.9,0.12,5
Cc1cc(C)n(S(=O)(=O)c2cc(C)c(C)cc2C)n1,0.8,18,1,-2.9,-4
Fc1cc2ncn(Cc3ccccc3)c2cc1F,0.5,45,0.7,-1.8,26
CCOC(=O)c1ccc2c(c1)nc(C1CCN(S(=O)(=O)c3cccs3)CC1)n2CC,0.2,84*,0.1,-1.4,87*
CC1(C)CC(=O)C2=C(C1)Nc1ccccc1N=C2,·,·,·,-0.51,·
CC(C)=CCc1c(O)cc(O)c2c(=O)c3c(CC=C(C)C)c(O)ccc3oc12,·,·,·,0.42,·
Cc1ccc(NC(=O)CSc2nccn2Cc2ccccc2)cc1C,0.7,34,2*,-8*,-96
SMILES,CYP2C19 activ,CYP2C19 inh,CYP2C9 act,Cav3 T inh,CYP2C9 inhib
COc1ccc2cc(C)c3nnc(SCC(=O)Nc4nc(-c5ccccc5)cs4)n3c2c1,0.6,40,0.5,-2.6,45
O=C(Nc1cccc(O)c1)c1noc2c1CCCCC2,0.3,70*,0.7,-1.2,33
CCCC(C)NS(=O)(=O)c1ccc(OC)c(C)c1 (centres undefined),0.2,81*,1.8,-0.7,-84
CSc1nsc(SC)c1C(=O)N1CCN(S(=O)(=O)c2ccc(C)cc2)C1C(C)C (centres undefined),·,·,·,-5.1*,·
CS(=O)(=O)N(CC(=O)NCCSc1ccc(Cl)cc1)c1ccc2c(c1)OCO2,0.3,69*,0.4,·,62*
COc1ccc(NC(=O)COC(=O)CCCc2c[nH]c3ccccc23)cc1,0.2,84*,0.2,-0.0014,81*
C=CCn1c(CCNC(=O)c2ccccc2F)nnc1SCC(=O)Nc1nc2ccccc2s1,0.7,29,0.4,-1.7,59*
OC(Cn1cccn1)c1ccccc1 (centres undefined),1.1,-11,1.1,-0.34,-10
COc1ccc(NC(=O)c2cc(-c3ccccc3OC)on2)cc1,1.1,-11,1.2,0.16,-16
COc1ccccc1NC(=O)CSc1nc2ncccc2[nH]1,0.7,25,0.5,-0.7,47
CC(C)COc1ccc(CSCCNC(=S)Nc2ccccc2)cc1,0.6,36,0.4,-4.1*,58*
Cc1cc(C)n(-c2ncnc3sc(C)c(C)c23)n1,1,3,1.2,0.29,-16
Cc1cccc(N2CCN(S(=O)(=O)c3ccc(S(=O)(=O)N4CCCC4)cc3)CC2)c1C,0.9,8,0.8,·,24
O=C(COC(=O)c1cccnc1Cl)c1ccc(Cl)cc1Cl,0.3,66*,2.5*,-0.36,-149
Cc1nn(C)cc1C1Nc2ccccc2C(=O)N1O (centres undefined),·,·,·,0.46,·
CCC[C@@H]1CCCO[C@@](C(=O)NCCN2CCOCC2)(C(F)(F)F)C1,·,·,·,0.15,·
Cc1ccc(N2C(N)=C(C#N)C(c3cccnc3)C3=C2CCCC3=O)cc1 (centres undefined),0.9,14,0.6,3,36
CC(C)N(C(=O)COC(=O)c1cc(Cl)cc(Cl)c1N)C(C)C,0.2,83*,0.3,-3.6,66*
c1ccc(CSc2n[nH]c(-c3ccco3)n2)cc1,0.4,61*,0.8,-0.1,17
COC(=O)C1=C(C)NC(=O)CC1c1ccc(C(=O)OC)cc1 (centres undefined),0.8,21,0.9,0.52,13
CCC(=O)NC(=S)Nc1ccc(S(=O)(=O)NC(C)C)cc1,0.9,11,0.8,0.05,15
Cc1noc2ncnc(Oc3ccc(F)cc3)c12,1,5,1.1,0.033,-7
Cc1ccccc1C(=O)O/N=C/c1c(N2CCOCC2)n(C)c2ccccc12,0.7,30,0.1,-1.9,88*
Cn1c2ccccc2c2cc(C(=O)OCC(=O)N3CC(=O)Nc4ccccc43)sc21,0.1,86*,2*,-1.1,-104
CN(c1ccccc1)S(=O)(=O)c1ccc(C(=O)NCC2CCCO2)cc1 (centres undefined),0.9,8,0.6,-0.25,37
